Assay [1] concerns Plasmodium falciparum Sir2 (PF13_0152, Sir2A). Description: Plasmodium falciparum Sir2A binding compounds – biochemical, small-molecule microarray, 635 nm fluorescence, primary screen (AID 1098).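 Note: score merges spot fluorescence intensity with its signal-to-noise ratio.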 Conditions: fluorescence 635 nm, higher = more signal.
Assay [2] in a line: probe aDKK1 binding to arrayed compounds – biochemical, biotinylated probe, 635/667 nm fluorescence, primary screen (AID 1099).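 Note: score merges 667nm spot fluorescence with signal to noise across triplicate slides.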 To be noted: small-molecule microarray, higher = more signal.
Assay [3] can be described thus: probe aCHRDL2 binding to arrayed compounds – biochemical, biotinylated probe, 635/667 nm fluorescence, primary screen (AID 1100). To be noted: small-molecule microarray, higher = more signal.
A short description of assay [4]: change in splice reporter luminescence, either direction, cell-based, HEK293, spliceosome inhibition project, primary screen (AID 1101).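 Note: HEK293 cells carrying a splicing-competent luciferase reporter gene; test concentration not given here.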 To be noted: HEK293 splicing luciferase reporter, 24 h, higher = more signal, called active from +8 up or from −8 down.
The target of assay [5] is Fibroblast growth factor 10 (Homo sapiens) (UniProt O15520). The experiment in a line: compounds binding fibroblast growth factor 10 – biochemical, small-molecule microarray, 635 nm fluorescence, primary screen (AID 1102). To be noted: FGF10 binding, fluorescence 635 nm, higher = more signal.
The subject of assay [6] is glycogen synthase kinase-3 (GSK3A per assay name; protocol says GSK3B). The experiment in a line: compounds binding glycogen synthase kinase-3 – biochemical, small-molecule microarray, 635 nm fluorescence, GSK3A, primary screen (AID 1103). Note: the record names both GSK3A and GSK3B. To be noted: fluorescence 635 nm, higher = more signal.
In assay [7] the target is Epidermal growth factor receptor (Homo sapiens) (UniProt P00533). The experiment in a line: compounds binding epidermal growth factor receptor – biochemical, small-molecule microarray, 635 nm fluorescence, primary screen (AID 1104).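 Note: score merges 667 nm emission intensity with spot signal to noise over triplicate slides.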 To be noted: EGFR binding, higher = more signal.
Assay [8] addresses Follistatin-related protein 3 (Homo sapiens) (UniProt O95633). The experiment in a line: compounds binding follistatin-related protein 3 – biochemical, small-molecule microarray, 635 nm fluorescence, primary screen (AID 1105).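 Note: score merges emission near 667 nm and signal to noise per printed spot across three slides.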 Conditions: FSTL3 binding, higher = more signal.
The target of assay [9] is Dickkopf-related protein 1 (Homo sapiens) (UniProt O94907). The experiment in a line: small molecules binding DKK1 protein – biochemical, small-molecule microarray, 635 nm fluorescence scan, primary screen (AID 1106).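 Note: score merges emission near 667 nm with signal to noise over three replicate slides.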 To be noted: higher = more signal.
Assay [10] deals with Inhibin beta A chain (activin A). The experiment in a line: small molecules binding activin A – biochemical, small-molecule microarray, 635 nm fluorescence scan, primary screen (AID 1107).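 Note: mouse activin A protein probed at 4.33 µg/mL on printed slides; score merges bound-protein fluorescence near 667 nm with spot signal-to-noise.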 To be noted: INHBA, higher = more signal.
For assay [11], the system named is Human papillomavirus type 1a protein E7 (residues 44-93). Description: small molecules binding HPV E7 44-93 – biochemical, small-molecule microarray, residues 44-93, 635 nm fluorescence, primary screen (AID 1108).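 Note: E7 fragment applied at 1 µg/mL in TBST for 1 h at 4 C; score combines spot fluorescence with its signal to noise ratio.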 Conditions: fluorescence 635 nm, higher = more signal.
Assay [12] is described as follows: hepatitis C replication reporter changes, two-sided – Huh7 cells, luciferase reporter, HCV replication inhibitor project, primary screen (AID 1109).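 Note: huh7 hepatoma cells harbouring a luciferase neomycin HCV replicon reporter; luciferase luminescence as measure of HCV replicon replication; test concentration not given here.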 Conditions: Huh7 HCV replicon luciferase reporter, 48 h; higher = more signal.
The target of assay [13] is Left-right determination factor 2 (Homo sapiens) (UniProt O00292). The experiment in a line: small molecules binding LEFTY2 protein – biochemical, small-molecule microarray, 635 nm fluorescence scan, primary screen (AID 1110). To be noted: higher = more signal.
Assay [14] concerns the target Calmodulin-1 (Homo sapiens) (UniProt P0DP23). The experiment in a line: small molecules binding calmodulin-1 with EGTA – biochemical, small-molecule microarray, Cy5-labelled CALM1, profiling panel (AID 1111).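 Note: labelled calmodulin applied in Tris saline Tween buffer holding calcium plus EGTA and DTT.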 Conditions: Cy5-CALM1 binding fluorescence, higher = more signal.
Assay [15] has the same target. The experiment in a line: small molecules binding Ca-loaded calmodulin-1 – biochemical, small-molecule microarray, Cy5-labelled CALM1, plus calcium, artefact control for SMM control-protein annotation, profiling panel (AID 1112).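 Note: score merges spot fluorescence with signal to noise from triplicate slides.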 Conditions: Cy5-CALM1 binding fluorescence, higher = more signal.
Assay [16] can be described thus: probe aWnt5a binding to arrayed compounds – biochemical, biotinylated probe, 635/667 nm fluorescence, primary screen (AID 1113).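 Note: score merges 667 nm fluorescence intensity with signal-to-noise per printed feature.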 Conditions: small-molecule microarray, higher = more signal.
Assay [17] in a line: probe aShh binding to arrayed compounds – biochemical, biotinylated probe, 635/667 nm fluorescence, primary screen (AID 1114).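 Note: probe is biotin-labelled aShh protein from a stem cell growth factor screen; measures binding of labelled protein to compounds printed on the slide; score merges feature fluorescence at 667 nm with signal-to-noise.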 Conditions: small-molecule microarray, higher = more signal.
Assay [18] is described as follows: probe aNog binding to arrayed compounds – biochemical, biotinylated probe, 635/667 nm fluorescence, primary screen (AID 1115).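 Note: probe is biotinylated aNog protein used at 0.15 µg/mL for 1 h at 4 C; z-score combines 667 nm fluorescence of each spot with its signal to noise.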 Conditions: small-molecule microarray, higher = more signal.
The target of assay [19] is Torsin-1A-interacting protein 1 (Homo sapiens) (UniProt Q5JTV8). The experiment in a line: compound microarray binding of lysate hLAP1 – cell lysate, small-molecule microarray, COS7 lysate, 635/667 nm fluorescence, primary screen (AID 1116). Conditions: 635 nm fluorescence, higher = more signal.
Assay [20] deals with Alpha-bungarotoxin (Bungarus multicinctus) (UniProt P60615). Description: compounds binding labelled alpha-BTX control protein – biochemical, small-molecule microarray, Alexa647 label, 635/667 nm fluorescence, artefact control for SMM control protein annotation, profiling panel (AID 1117). Conditions: alpha-BTX-A647 binding fluorescence, higher = more signal.

Activity calls are given as the source filed them.

Chain of Dickkopf-related protein 1 (Homo sapiens) (O94907 whole entry, looked up): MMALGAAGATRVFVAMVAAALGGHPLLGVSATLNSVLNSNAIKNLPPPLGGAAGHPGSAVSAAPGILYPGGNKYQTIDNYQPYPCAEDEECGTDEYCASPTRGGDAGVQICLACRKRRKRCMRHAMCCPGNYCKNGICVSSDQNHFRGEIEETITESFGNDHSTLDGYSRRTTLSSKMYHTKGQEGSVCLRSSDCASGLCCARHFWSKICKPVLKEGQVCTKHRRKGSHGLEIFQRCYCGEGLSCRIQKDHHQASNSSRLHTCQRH
Chain of Left-right determination factor 2 (Homo sapiens) (O00292 whole entry, looked up): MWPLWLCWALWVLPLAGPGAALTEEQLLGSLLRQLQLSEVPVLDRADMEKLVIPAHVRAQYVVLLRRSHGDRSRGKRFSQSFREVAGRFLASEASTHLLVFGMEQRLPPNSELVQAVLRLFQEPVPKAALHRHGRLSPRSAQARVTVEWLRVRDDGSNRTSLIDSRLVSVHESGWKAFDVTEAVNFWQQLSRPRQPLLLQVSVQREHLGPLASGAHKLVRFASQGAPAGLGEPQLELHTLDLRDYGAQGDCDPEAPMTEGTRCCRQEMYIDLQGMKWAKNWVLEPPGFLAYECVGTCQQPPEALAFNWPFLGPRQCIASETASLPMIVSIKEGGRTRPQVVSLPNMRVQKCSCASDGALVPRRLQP
Chain of Alpha-bungarotoxin (Bungarus multicinctus) (P60615 whole entry, looked up): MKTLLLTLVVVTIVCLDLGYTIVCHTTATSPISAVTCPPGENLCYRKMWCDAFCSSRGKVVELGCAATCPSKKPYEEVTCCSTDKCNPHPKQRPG
Chain of Torsin-1A-interacting protein 1 (Homo sapiens) (Q5JTV8 whole entry, looked up): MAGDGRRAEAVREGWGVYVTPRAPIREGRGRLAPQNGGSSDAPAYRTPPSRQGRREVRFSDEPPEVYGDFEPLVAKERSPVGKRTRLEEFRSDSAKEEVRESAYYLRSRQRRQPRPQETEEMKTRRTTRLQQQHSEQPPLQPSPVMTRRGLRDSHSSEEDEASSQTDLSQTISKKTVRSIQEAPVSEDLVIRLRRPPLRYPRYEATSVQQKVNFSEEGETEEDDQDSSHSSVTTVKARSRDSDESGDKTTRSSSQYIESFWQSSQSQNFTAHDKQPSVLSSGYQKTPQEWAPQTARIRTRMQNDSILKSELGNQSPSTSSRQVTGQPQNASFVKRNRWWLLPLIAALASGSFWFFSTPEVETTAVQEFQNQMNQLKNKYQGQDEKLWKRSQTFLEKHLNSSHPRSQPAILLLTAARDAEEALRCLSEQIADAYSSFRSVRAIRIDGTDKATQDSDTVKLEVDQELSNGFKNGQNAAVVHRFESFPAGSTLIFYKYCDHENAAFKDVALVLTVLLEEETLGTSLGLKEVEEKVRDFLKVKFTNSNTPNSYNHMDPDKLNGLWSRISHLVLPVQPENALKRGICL
Chain of Fibroblast growth factor 10 (Homo sapiens) (O15520 whole entry, looked up): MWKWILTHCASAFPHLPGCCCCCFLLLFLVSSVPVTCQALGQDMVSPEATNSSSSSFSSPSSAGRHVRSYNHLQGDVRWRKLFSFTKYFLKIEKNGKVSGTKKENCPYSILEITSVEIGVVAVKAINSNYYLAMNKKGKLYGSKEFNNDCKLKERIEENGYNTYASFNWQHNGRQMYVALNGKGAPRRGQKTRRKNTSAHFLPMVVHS
Chain of Follistatin-related protein 3 (Homo sapiens) (O95633 whole entry, looked up): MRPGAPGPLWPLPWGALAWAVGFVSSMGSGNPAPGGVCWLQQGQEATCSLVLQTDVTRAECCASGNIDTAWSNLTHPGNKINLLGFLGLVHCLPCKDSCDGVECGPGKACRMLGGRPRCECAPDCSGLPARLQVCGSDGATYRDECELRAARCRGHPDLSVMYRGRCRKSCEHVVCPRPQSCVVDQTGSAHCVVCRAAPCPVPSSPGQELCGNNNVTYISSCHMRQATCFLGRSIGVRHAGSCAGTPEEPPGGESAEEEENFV
Chain of Epidermal growth factor receptor (Homo sapiens) (P00533 whole entry, looked up): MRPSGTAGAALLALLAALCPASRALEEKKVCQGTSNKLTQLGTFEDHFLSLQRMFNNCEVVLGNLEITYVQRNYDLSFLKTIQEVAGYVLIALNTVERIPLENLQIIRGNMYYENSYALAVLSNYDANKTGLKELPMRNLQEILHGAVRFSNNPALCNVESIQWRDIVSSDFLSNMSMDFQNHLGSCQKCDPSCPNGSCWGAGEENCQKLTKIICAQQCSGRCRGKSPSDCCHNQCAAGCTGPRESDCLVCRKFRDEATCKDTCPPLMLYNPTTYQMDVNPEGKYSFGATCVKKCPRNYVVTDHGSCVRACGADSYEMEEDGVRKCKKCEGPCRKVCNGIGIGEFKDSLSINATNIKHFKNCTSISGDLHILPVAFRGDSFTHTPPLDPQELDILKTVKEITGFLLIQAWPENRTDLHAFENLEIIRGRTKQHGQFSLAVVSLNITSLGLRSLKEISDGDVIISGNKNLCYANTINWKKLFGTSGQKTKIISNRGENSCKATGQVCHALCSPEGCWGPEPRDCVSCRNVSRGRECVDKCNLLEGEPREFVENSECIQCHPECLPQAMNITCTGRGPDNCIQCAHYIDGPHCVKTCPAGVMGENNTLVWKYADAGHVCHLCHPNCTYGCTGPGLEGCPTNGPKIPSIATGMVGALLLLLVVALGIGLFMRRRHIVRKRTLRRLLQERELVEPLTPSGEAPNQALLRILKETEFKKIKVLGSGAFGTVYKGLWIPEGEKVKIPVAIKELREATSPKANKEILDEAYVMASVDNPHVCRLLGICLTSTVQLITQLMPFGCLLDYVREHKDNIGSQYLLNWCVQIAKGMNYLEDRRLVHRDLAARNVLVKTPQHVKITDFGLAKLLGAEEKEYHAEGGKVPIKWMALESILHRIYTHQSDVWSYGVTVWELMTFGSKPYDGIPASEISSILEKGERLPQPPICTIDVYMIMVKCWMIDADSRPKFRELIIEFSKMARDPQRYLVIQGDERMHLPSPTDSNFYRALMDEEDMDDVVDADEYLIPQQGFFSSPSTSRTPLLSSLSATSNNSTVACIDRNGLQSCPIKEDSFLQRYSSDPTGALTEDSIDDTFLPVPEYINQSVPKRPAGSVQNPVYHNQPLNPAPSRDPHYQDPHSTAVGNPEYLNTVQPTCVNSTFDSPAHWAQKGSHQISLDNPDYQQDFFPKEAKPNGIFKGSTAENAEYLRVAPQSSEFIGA

On to `O=C1OCCC/C=C\[C@H]2OC34C=CCN(CCN5CCOCC5)C(=O)[C@H]3N(CCCCCCO)C(=O)[C@@H]4C12` (stereo not given in full), for which the composite z-score in assay [1] was 1.16; in assay [2], -0.0117; in assay [3], -0.0021; in assay [5], -0.145; in [6] it was 0.229; in assay [7] it was -0.684. The composite z-score was -0.0634 in assay [8]; -0.528 in [9]; 1.41 in assay [10]; -0.776 in assay [11]; -0.311 in [13]; -0.523 in assay [14]. Further, the composite z-score in assay [15] was -0.909; in [16], -0.18; in [17], -0.0553; in [18] it was -0.103; in assay [19], 1.52; in assay [20], -0.162. In addition, the results for the z-score in [4] and in assay [12] were -1.4 (inactive) and 0.857, respectively.
In the case of `CC(C)(C)N1CC=CC23O[C@@H]4C=CCCOC(=O)C4[C@H]2C(=O)N(CCO)[C@@H]3C1=O` (stereo not given in full), the composite z-score in [1] was -1.04; in assay [2], -0.106; in [3], -0.254; in assay [5], -0.385; in assay [6], -0.649; in assay [7] it was -0.306. In addition, the composite z-score was -0.959 in assay [8]; -0.492 in assay [9]; 0.0863 in assay [10]; -0.282 in assay [11]; -0.475 in [13]; -0.504 in assay [14]. In addition, the composite z-score in assay [15] is -0.511; in assay [16] it was -0.0924; in [17], -0.0146; in assay [18], 0.0417; in assay [19], -0.108; in [20], 1.37. The figures for the z-score in [4] and in [12] were 0.288 (inactive) and 0.361, respectively.
As for `CN1C(=O)C2C=CC(C(O)c3ccccn3)N(N(c3ccccc3)c3ccccc3)C2C1=O` (stereo not given), the composite z-score in [1] is 1.44; in assay [2], -0.16; in [3] it was 0.711; in assay [5] it was 0.62; in assay [6] it was 0.19; in assay [7], 0.22. Also, the composite z-score in [8] was 0.273; in assay [9], -0.0644; in assay [10], 0.79; in assay [11], -0.686; in assay [13] it was -0.0321; in assay [14], 0.0023. In addition, the composite z-score in assay [15] was -0.0692; in assay [16] it was -0.0735; in assay [17] it was 0.0684; in assay [18], 0.427; in assay [19], 1.07; in assay [20], 0.451. Also, the results for the z-score in [4] and in [12] were 0.527 (inactive) and -0.276, respectively.
As for `CCCC[C@@H](O)C1=C(COc2ccccc2)C[C@H]2C(=O)N(C)C(=O)[C@H]2[C@H]1CO`, the composite z-score in assay [1] was 0.119; in [2] it was -0.423; in [3] it was -0.575; in assay [5] it was -0.0816; in assay [6], -0.0425; in assay [7], -0.333. Also, the composite z-score in assay [8] is -0.0008; in [9], -0.0034; in assay [10], 0.799; in assay [11], -1.05; in assay [13], -0.164; in [14], -0.756. Besides, the composite z-score in assay [15] was -0.527; in assay [16], -0.195; in assay [17] it was -0.2; in assay [18], -0.519; in assay [19], -1; in [20], -0.149. The z-score in [4] was -1.3 (inactive); in [12] it was -0.408.
In the case of `COCCOC(=O)N1C(=O)[C@@]2(c3cc(C#CCCO)ccc31)[C@H](c1ccccc1OCCO)N1[C@H](c3ccccc3)[C@H](c3ccccc3)OC(=O)[C@H]1[C@@H]2C(=O)Nc1nc2ccccc2s1`, the composite z-score in [1] is 1.5; in [2], 0.95; in [3] it was 0.856; in [5] it was 0.689; in [6], 1.2; in assay [7], 0.397. In addition, the composite z-score in assay [8] was 0.966; in assay [9], 0.635; in assay [10], 0.46; in assay [11], 0.323; in assay [13], 0.558; in [14], 1.39. For the same compound, the composite z-score was 0.704 in assay [15]; -0.0519 in assay [16]; 0.173 in [17]; 0.429 in [18]; 1.62 in assay [19]; 2.29 in [20]. The z-score is -0.713 (inactive) in assay [4] and -1.65 in assay [12].

These data come from PubChem BioAssay.
